Source: PubChem (National Center for Advancing Translational Sciences (NCATS))
This is a sample that favours compounds with a hit; in the whole collection about 19% have one here.
TDP1 cell noCPT – qHTS for Inhibitors of human tyrosyl-DNA phosphodiesterase 1 (TDP1): qHTS in cells in absence of CPT. DT40 Tdp1-/- hTDP1 cells, no CPT, ATP luminescence, 48 h. Potency, µM (titrated, usually from 46.2 µM), without a hit: at the top dose activity change, negative = growth inhibition, usual class: inhibitors. 15% of 420,000 active. AID 686978, 2013; note: nearly all actives have a fitted effect of over 55% in size
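Growth kinetics read by CellTiter-Glo luminescence after ≥48 hr at 37 °C. Cells: DT40 Tdp1-/- stably carrying human TDP1, 400 per well, compound exposure in the absence of CPT (DMSO vehicle).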
DT40 TDP1 CPT – growth inhibition of DT40 Tdp1-/-;hTDP1 cells with camptothecin (screen for TDP1 inhibitors) | AID 686979 | Potency, µM (top dose mostly 46.2 µM), without a hit: at the top dose activity change, negative = growth inhibition, most hits filed as inhibitors | chicken DT40 Tdp1-/-;hTDP1 cells + 20 nM CPT, ATP luminescence, 48 h | 12% of 420,000 active; note: nearly all actives have a fitted effect of over 55% in size
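Cell growth measured by CellTiter-Glo luminescence after a minimum 48 h, 37 C compound exposure with 20 nM CPT in Tdp1-knockout DT40 cells stably expressing hTDP1, seeded 400/well; qHTS titration format.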
KB-V1 MDR tox – kills drug-selected multidrug resistant KB-V1 cells | Potency, µM (top dose mostly 46.1 µM), most hits filed as cytotoxic | KB-V1 MDR cells viability, CellTiter-Glo, 72 h | 3.4% of 400,000 active; note: nearly all actives have a fitted effect of over 60% in size
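Potencies derive from concentration-effect curves fitted to normalized luminescence (CellTiter-Glo) of KB-V1 cells treated for 72 h at 37 degrees C in phenol-red-free DMEM containing 10% FBS.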
HT1080-NT tox – kills 2HG-producing HT-1080-NT fibrosarcoma cells | HT-1080-NT fibrosarcoma viability, CellTiter-Glo ATP luminescence, 48 h | Potency, µM (top dose mostly 46.1 µM), inactives show at the highest dose activity, negative = less viability, most hits filed as cytotoxic | 1.6% of 360,000 active | AID 686970;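 note: NT is the 2HG producing partner of a matched IDH1 knockdown line; 0% = DMSO-treated cells and -100% = media-only wells without cells; nearly all actives have a fitted effect of over 55% in size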
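Compounds were tested in concentration-response format on HT-1080-NT cells for 48 hours at 37 degrees C. Cell viability came from CellTiter-Glo luminescence; curves were classified by r2, response magnitude and activity.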
KB-3-1 tox – KB-3-1 parental cell cytotoxicity; KB-3-1 viability, CellTiter-Glo ATP luminescence, 72 h; Potency, µM (series often up to 46.1 µM), usual class: cytotoxic; 1.4% of 400,000 active; AID 1347075; note: nearly all actives have a fitted effect of over 60% in size
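KB-3-1 parental drug-naive adenocarcinoma cells in DMEM/10% FBS, incubated 72 h at 37 C with pin-transferred compounds across a concentration series. Viability by CellTiter-Glo luminescence; concentration-response curves fitted after normalization.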
HT1080 IDH1KD tx – toxicity to HT-1080 IDH1 knockdown cells (counter line). HT-1080 IDH1 knockdown viability, ATP luminescence, 48 h. Potency, µM (titrated, usually from 46.1 µM), for the others: at the top dose activity, negative = toxicity, most hits filed as cytotoxic. 2% of 360,000 active. AID 686971;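 note: 0% = DMSO wells and -100% = cell-free medium wells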
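Using the IDH1-knockdown HT-1080 line run in the same batch and compound series as the NT line, viability after 48 h at 37 °C was determined by CellTiter-Glo luminescence and expressed as % activity.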
Starred values were filed as active, the others as inactive; i = inactive; ? = inconclusive; . = not tested or not shown; [ ] = another dose, or the depositor's remark. Calls come from the whole dose curve; as a rule, active = well fitted curve in the direction sought with a large enough effect; inconclusive = small, poorly fitted or top-dose-only effect, or another doubt; inactive = no such curve, though single readings can be large; an effect the other way counts as inactive or inconclusive. Unless noted, % is set by controls: 0 for no effect and ±100 for the full control effect; potency is the fitted concentration of half-maximal effect.

SMILES	TDP1 cell noCPT	DT40 TDP1 CPT	KB-V1 MDR tox	HT1080-NT tox	KB-3-1 tox	HT1080 IDH1KD tx
CCCN(C)C1CN(Cc2cn(Cc3cccc(C(F)(F)F)c3)nn2)S(=O)(=O)C1 (stereo unspecified)	-12.6%	-11.8%	?	12.1%	i	7.0%
CCN(CCNC(=O)C1CCN(S(=O)(=O)c2c(C)noc2C)CC1)c1ccccc1	23.1µM*	?	i	-3.9%	i	-1.4%
O=C(O)CC(c1cccc(O)c1)N1Cc2ccccc2C1=O (stereo unspecified)	-21.6%	10.2%	i	8.3%	i	8.1%
O=c1c(-c2ccccc2)cocc1-c1ccccc1	-6.8%	-15.9%	i	18.3%	i	10.1%
CCn1cc(CN2CCC(C(=O)Nc3ccc(Oc4cccnc4)cc3)CC2)c(C)n1	?	?	i	-1.6%	i	1.6%
Cc1ccc(C2CC(c3ccco3)n3ncnc3N2)cc1 (stereo unspecified)	-21.6%	-93.6%	i	7.9%	i	0.5%
CN(C)c1ccc(C(CN)c2c[nH]c3ccccc23)cc1 (stereo unspecified)	20.6µM*	18.4µM*	i	-23.0%	i	-9.8%
CCS(=O)(=O)N1CCc2cc(C(=O)NCCc3ccccc3)ccc21	-20.4%	-8.5%	i	.	i	.
CCC(CC)(CC(=O)Nc1cccc(/C=C/c2nc(C3CCC3)cs2)c1)C(=O)O	?	-11.2%	.	.	.	.
COc1ccc(-c2ccc3c(c2)S(=O)(=O)c2cccc(C(=O)NC4CCCC4)c2C3=O)cc1OC	-21.7%	-29.7%	i	9.7%	i	5.1%
COCCN(CC(=O)Nc1ccccc1C(F)(F)F)C(=O)/C=C/c1cc(Cl)c2c(c1)OCCO2	?	?	3.66µM*	-1.4%	i	-34.4%
O=C(CCC(=O)N1CCSc2ccccc21)Nc1ccc(Cl)cc1	20.6µM*	14.6µM*	.	.	.	.
COc1ccc(C(=O)NNC2=C(C(=O)C(F)(F)F)CCC2)cc1	1.3µM*	0.731µM*	?	-28.7%	?	?
CCC(Oc1ccccc1)C(=O)Nc1cc(-c2ccccc2OC)nn1-c1ccccc1 (stereo unspecified)	23.1µM*	?	i	.	i	.
CN1CCc2c(sc3nc(SCC(=O)N4CCOCC4)nc(N)c23)C1	18.4µM*	23.1µM*	i	-17.9%	i	0.7%
COc1ccc(/C=N/NC(=S)Nc2ccccc2)cc1COc1ccc(F)cc1	-104.1%	0.6%	i	8.1%	i	0.7%
Cc1ccc2c(c1)c1c(c(=O)n(Cc3ccccc3)c(=O)n1CC(=O)NCc1ccccc1Cl)n2C	-3.7%	1.1%	i	.	i	.
COc1cc(-c2noc(C)c2C(=O)NCCCn2ccnc2)cc(OC)c1OC	-0.4%	-1.0%	i	-2.1%	i	0.4%
O=C(CN1C(=O)COc2ccc(S(=O)(=O)N3CCOCC3)cc21)N1CCN(c2ccc(F)cc2)CC1	.	.	?	.	i	.
CCN1CCN(c2ncc3c(n2)CCN(Cc2ccccc2C)C3)CC1	?	?	i	.	?	.
CC(=O)OCc1cnc(C)c2oc(=O)c(C(=O)Nc3cc(F)ccc3C)cc12	-3.2%	4.7%	i	.	i	.
CNC(=O)CCc1nc(-c2ccc(C(C)(C)C)cc2)no1	13µM*	?	i	1.1%	i	4.6%
CCN(CC)C(=O)CSc1nc2ccccc2c(=O)n1CC1CCCCC1	16.4µM*	23.1µM*	i	?	?	?
CC(C)Cc1nn2c(=O)cc(COC(=O)c3ccc4c(c3)OCO4)nc2s1	-11.3%	?	i	.	i	.
CCOc1cc2[nH]c(=O)n(Cc3ccc(C(=O)NCCCN4CCC(C)CC4)cc3)c(=O)c2cc1OCC	23.1µM*	?	i	?	i	?
SMILES	TDP1 cell noCPT	DT40 TDP1 CPT	KB-V1 MDR tox	HT1080-NT tox	KB-3-1 tox	HT1080 IDH1KD tx
COc1ccc(C(=O)N/N=C(\Cc2ncc[nH]2)c2ccccc2)cc1	2.91µM*	5.17µM*	?	?	i	?
CC(=O)Nc1ccccc1OCCCN1CCC(C(O)(c2ccccc2)c2ccccc2)CC1	?	?	?	?	i	?
COc1cc(OC)c2ccc(=O)oc2c1	1.3%	5.9%	i	-5.3%	i	-1.5%
COc1ccc(OCc2cc(C(=O)NCC(C)(C)N3CCOCC3)no2)c(Cl)c1	20.6µM*	23.1µM*	.	3.3%	.	0.8%
COc1cccc(CNC(=O)CN(C)S(=O)(=O)c2ccc3[nH]c4c(c3c2)CCCC4)c1	?	?	i	.	i	.
COc1cccc(/C=C(/C#N)c2nc3ccccc3[nH]2)c1OC(C)C(=O)O (stereo unspecified)	-2.2%	-0.4%	i	0.0%	i	7.7%
CCC(Oc1ccccc1)C(=O)N(Cc1ccccc1)c1ccccn1 (stereo unspecified)	16.4µM*	?	16.4µM*	-0.3%	?	-5.9%
O=C(CNC(=O)c1ccccc1)Sc1ccccc1	18.4µM*	?	i	-12.8%	i	-14.1%
CCOc1cc(NS(=O)(=O)c2ccccc2)c(OCC)cc1NC(=O)c1ccco1	25.9µM*	?	14.6µM*	2.2%	i	-3.9%
Cn1c(CCN2CCCCC2)nc2cc(NC(=O)COc3ccc([N+](=O)[O-])cc3)ccc21	18.4µM*	-29.0%	i	-28.6%	i	?
CCCCn1c2c(c(=N)c3ccccc31)CCC2	?	?	i	?	?	-14.7%
O=C(NCCC1=CCCCC1)C(=O)c1c[nH]c2ccccc12	?	-28.8%	i	-9.6%	i	-9.6%
CCCCCCn1c(CN2CCN(Cc3ccccc3)CC2)nc2c1c(=O)n(C)c(=O)n2C	?	?	18.4µM*	0.1%	?	0.4%
CCOc1ccc(CCNS(=O)(=O)c2c(C)nc3sc(C)cn3c2=O)cc1OCC	2.6%	-3.1%	i	.	i	.
Nc1ccn([C@@H]2O[C@H](C(=O)N(CCC3=CCCCC3)CC3CC3)[C@@H](O)[C@H]2O)c(=O)n1	-22.0%	?	?	4.2%	i	12.2%
CCc1nnc(NC(=O)c2ccc(S(=O)(=O)N3CCCc4ccccc43)cc2)o1	11.2µM*	?	?	?	i	7.08µM*
